Only some compounds are listed: those with a hit (about 4.2% of all), similar ones and a draw of the others.
DAX1 StAR inh – DAX1 (NR0B1) inhibitors on StAR promoter, primary screen, cell-based, luminescence, SF-1 (NR5A1), full-length DAX-1; HEK293T StAR-luciferase reporter, SF-1/DAX-1 repression relief; inhibition, % at 6.8 µM; 370,000 tested, 1.1% active; AID 652010, 2013;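 active = inhibition above the mean over all tested compounds plus 3 SD, cut at about 3.6% in these data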;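 also: 0% = DAX-1 cells with DMSO and 100% = cells lacking DAX-1 with DMSO; higher inhibition means more luminescence from relief of DAX-1 repression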
SMARCA2 activ – SMARCA2 (BRM) function activators, primary screen, cell-based, luminescence, high throughput; MG213 cells, MMTV-luciferase reporter, dexamethasone, overnight; activation, % at 9.1 µM; 370,000 tested, 1% active; AID 652017, 2013; in the data active = activation above about 7.8%;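 also: 0% = vehicle wells and 100% = reference activator wells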
hcDAF-12 act – H. contortus DAF-12 nuclear receptor activators, primary screen, cell-based, luminescence, HEK293, lit1-tk-luc reporter; activation, % at 6.8 µM; HEK293 hcDAF-12 lit1-tk-luc reporter; 0% DMSO, 100% Δ7-dafachronic acid; 370,000 tested, 1.4% active;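 active = activation above the mean of all tested compounds plus 3 SD, cut at about 5.5% in these data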;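 also: 100% = response to 3 µM Δ7-dafachronic acid high control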
ssDAF-12 act – S. stercoralis DAF-12 nuclear receptor activators, primary screen, cell-based, luminescence, HEK293, GRIP1 co-expression, lit1-tk-luc | 370,000 tested, 1% active | Nuclear hormone receptor DAF-12 (Strongyloides stercoralis) | activation, % at 6.8 µM | AID 652126, 2013 | HEK293 ssDAF-12/GRIP1 lit1-tk-luc reporter; % of 3 µM dafachronic acid response;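 active = activation above the mean over all tested compounds plus 3 SD, cut at about 0.9% in these data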;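 also: 0% = DMSO-only wells and 100% = 3 µM delta7-dafachronic acid wells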
hgDAF-12 ag – H. glycines DAF-12 receptor agonists, primary screen, cell-based, luminescence, HEK293, GAL4 fusion, UAS-luciferase; Nuclear hormone receptor DAF-12 (Heterodera glycines), GAL4 fusion; HEK293 GAL4-hgDAF12 UAS-luciferase reporter, agonist luminescence; normalized to butyrate control; AID 687014, 2013; 370,000 tested, 1.8% active; activation, % at 6.8 µM;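 active = activation above a cutoff set at the mean of all screened compounds plus 3 SD, cut at about 10% in these data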;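 also: 0% = DMSO wells and 100% = sodium butyrate wells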
An asterisk follows results filed as active; / = no result shown.

SMILES	DAX1 StAR inh	SMARCA2 activ	hcDAF-12 act	ssDAF-12 act	hgDAF-12 ag
Cc1nc2ccc(S(=O)(=O)Nc3cccc(-c4nc5cccnc5s4)c3C)cc2s1	-2	-5	-3	-2	-5
COC(=O)C1=C(C)N(Cc2ccc(C(F)(F)F)cc2)C(=NCc2ccc(C(F)(F)F)cc2)NC1c1ccc(F)cc1 (stereo not drawn)	-1	-7	3	0	1
CN1CCN(C(=O)c2ccccc2NC(=O)c2sc3ccccc3c2Cl)CC1	0	3	0	-1	-1
COC(=O)c1ccc(Cn2nnc3c(=O)[nH]c(C4CCCN(S(=O)(=O)c5ccc(C)cc5)C4)nc32)cc1 (stereo not drawn)	0	-1	5.6*	-1	-1
O=C(Nc1nccs1)c1ccc2c(c1)OCO2	1	3	4	0	11*
Cc1ccc(NC(=S)Nc2cccc3ccccc23)cc1	-2	-1	3	1.0*	1
O=C(NC1CCCCN(Cc2cccc(Cl)c2)C1=O)c1ccc(F)cc1 (stereo not drawn)	-1	-5	1	-2	-2
O=C(CNc1ccc(Br)cc1)c1ccccc1	0	2	2	-1	1
COC(=O)c1ccccc1NC(=O)Nc1ccc(C(=O)N2CCCC2)cc1	-1	6	0	-1	-3
CCN(CC)CCNC(=O)c1cc2c(-c3ccc(Cl)cc3)nn(C)c2s1	2	11*	9.7*	0	3
NC(=O)CSc1nc(C2CC2)nc2sc3c(c12)CCCC3	1	5	2	-1	12*
C=CCn1c(-c2ccc(Cl)cc2)c[nH]c1=S	-2	-8	0	0	0
Cc1[nH]c2ccccc2c1C1(O)C(=O)N(C(C)C)c2ccccc21 (stereo not drawn)	0	-6	5.8*	0	2
O=C(Nc1ccc2c(c1)Cc1ccccc1-2)c1ccccc1F	1	3	1	0	11*
CC1(C(=O)NS(=O)(=O)c2ccc(Br)cc2)CCN1C(=O)CCc1ccccc1 (stereo not drawn)	-1	-3	1	-1	-2
Cc1cc(Nc2cccc(Br)c2)cc(=O)n1-c1cccc(Br)c1	0	-3	1	-1	2
CCCCc1nc2cc(C(=O)NC(C)c3cnn(C)c3)ccc2o1 (stereo not drawn)	3.8*	4	2	-1	8
Cc1ccccc1CN[C@@H]1CC[C@@]23CCCN2C(=O)CCC[C@H]3C1	/	/	1	-1	-3
Cc1n[nH]c(=S)n1/N=C/c1ccccc1OCc1ccc(Cl)cc1Cl	-1	-2	0	-1	0
CC(=O)NCc1ccc(-c2csc(-c3cccs3)n2)cc1	0	5	3	-1	12*
O=C(NO)c1ccccc1O	0	-2	1	-1	-2
Cc1c(C(=O)Nc2ccncc2)oc2ccccc12	-1	0	1	-2	-1
CCCCCN1CCCCC(NC(=O)c2cccc(F)c2)C1=O (stereo not drawn)	0	-2	-1	-1	3
O=C(O)C(Cc1ccccc1)N1C(=O)C2C3CCC(C3)C2C1=O (stereo not drawn)	0	-6	-1	-2	1
Cn1cccc1/C=N/NC(=O)c1ccccn1	3.7*	2	2	0	12*
NC(=O)c1ccc(N=Cc2c(O)ccc3ccccc23)cc1	0	-4	-1	-1	-3
Cc1ccc(C)c(NC(=O)CNS(=O)(=O)c2ccc3[nH]c(=O)oc3c2)c1	0	0	0	-1	1

Bioassay records: PubChem BioAssay, The Scripps Research Institute Molecular Screening Center
